Measured values as given in PubChem BioAssay AID1347426 (Functional Genomics Laboratory (NCATS/FGL), 2020).
Screen size: about 31,000 sequences; about 1,400 (4.5%) were called active. The full list was thinned out, with actives kept by preference. Unmarked numbers belong to inactive results.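 Rule for the calls: active = median seed-adjusted z-score above 1 or below -1; inactive = the rest.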

Experiment: Novel Modifiers of Survival Motor Neuron (SMN) Protein: Gene Identification via Genome-wide siRNA Screen;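 note: luminescence tracks full-length SMN protein made from the SMN2 reporter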
Conditions: HEK293T SMN2-luciferase reporter, siRNA knockdown, 72 h; actives lie on both sides
Method in brief: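 siRNA screen, 10418 genes ×3 siRNAs; 1 pmol/well, lipid reverse transfection into HEK293T SMN2-luc reporter line. 72 h, 37 °C, 5% CO2; ONE-Glo readout. Data: neg-ctrl normalized, log10, MAD; hit = MAD >1.0 or < -1.0.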
Work on AGAAUUCUUCGAUCACAAATT against KCNMB3 yielded a median seed-adjusted z-score of 0.513. Sequence GAGUGGAGCGUACAUCCUATT against ZXDA has a median seed-adjusted z-score of -0.0748. Sequence GUCACGCUAUGAGACCUCATT against E2F1 has a median seed-adjusted z-score of -0.211. For GAUGCGCACUCAGUCCUUATT against MLLT4, the median seed-adjusted z-score was -0.0762. In the case of ACAACAUGAAGGUCCUCUATT against THY1, the median seed-adjusted z-score is reported as -1.1 (active). For GCACAAGUGCUGAGCCAGATT against LENG9, the median seed-adjusted z-score was 0.607. In the case of CCCAGUUCCUGCUAUCUCATT against POU2F3, the median seed-adjusted z-score is reported as -1.53 (active). For CAGGAUCUACGAUAAGGUATT against ACSL5, the median seed-adjusted z-score was 0.109. GAGCUGGGAUGAUAAAGAUTT against AGPAT2 showed a median seed-adjusted z-score of 0.38. AGACCUGCGUGGUGCACUATT against FKBP1A showed a median seed-adjusted z-score of 0.113. In the case of GGAUGAUCAUGAGCGGCAATT against PHKG1, the median seed-adjusted z-score is reported as -0.153. GGAAGACUAUUGGAUAGAATT against ARHGAP18 gave a median seed-adjusted z-score of 0. In the case of GACCAAAAUUUGGAUACAATT against CTSL2, the median seed-adjusted z-score is reported as -1.04 (active). With GACCUUCACCGUUACGUUATT against HDLBP the median seed-adjusted z-score was -1.18 (active). CAUUGUCUAUCAUCGCAAATT against NEB gave a median seed-adjusted z-score of 0.0485. For GGACUUUGAUUGCUAGCAATT against CTRC, the median seed-adjusted z-score was -0.104. In the case of AAGUGGGAGUUACAUUAAATT against DLGAP2, the median seed-adjusted z-score is reported as 0.295. With GGUGCUCUCGGUUGCACAATT against U2AF1 the median seed-adjusted z-score was 2.08 (active). For GAUGAAGAAUGAUAAGUCATT against HNRNPC, the median seed-adjusted z-score was -2.15 (active). Work on GAAUGACCUUGAACAAUGATT against ABTB2 yielded a median seed-adjusted z-score of 0.432. With GCAUGACCGCUUAUCCCAATT against SLC6A5 the median seed-adjusted z-score was -0.204. For GCAACGGUGCUUUCCCAGATT against CASKIN1, the median seed-adjusted z-score was 0.555. In the case of UCAGUUUGCUGAGAACGAATT against TCEB1, the median seed-adjusted z-score is reported as 1.08 (active). GAAUCAUAAUCGCUCCUUUTT against SPRR1A gave a median seed-adjusted z-score of -0.0536. Sequence GCAUUGCCUCUAUACCAGATT against MALT1 has a median seed-adjusted z-score of 0.442. UCUCUUCAAUAUGUAUUUATT against HOXC9 gave a median seed-adjusted z-score of 0.395. In the case of AGGCAAACGUGUUCGUGCATT against IGFALS, the median seed-adjusted z-score is reported as 0.0888. With GGAGAUCUGCUACUAAACATT against PSMD6 the median seed-adjusted z-score was -1.03 (active). With CGACCUAAUCAUUCACAGUTT against CYP26C1 the median seed-adjusted z-score was -0.276. CGACAAGUUGAAGACCAUATT against CRMP1 gave a median seed-adjusted z-score of -0.354.
